Source: PubChem BioAssay (NCI)
Where “and” joins values, the source holds several entries; their conditions need not be identical. Identical values can stand only once. The panel holds about 83,000 compounds, 20% with a hit somewhere; the sample as a whole holds those more often.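 Note: values are percent growth. 100 is the growth of untreated cells, values between 100 and 0 indicate rising inhibition; between -100 and 0 indicates cell death.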 Calls of active or inactive are those of the source. Rule for the calls: active = growth percent below 10; inactive = the rest.

These compounds were tested on HL-60(TB) leukemia (assay: NCI-60 one-dose screen, 48 h (100 = growth as untreated, 0 = no growth, -100 = all killed)). Conditions: 10 µM unless noted.

Compound	growth
O=C(CSc1nnc(-c2c[nH]c3ccccc23)n1-c1ccccc1)c1ccccc1	87.2% (inactive)
O=C(NO)c1ccc(CN2CCN(c3nc(-c4ccccc4)c4ccccc4n3)CC2)cc1	7.7% (active)
O=C1Nc2cc(Cl)ccc2/C1=C/c1cccc(OCc2ccccn2)c1	-9.79% (active)
O=C(NNc1ccccc1)n1c(=O)c2ccccc2c(=O)n1-c1ccccc1	82.7% (inactive)
O=C(Nc1cccc([N+](=O)[O-])c1)Nc1cccc([N+](=O)[O-])c1	92.4% (inactive)
Cc1ccc(S(=O)(=O)c2nc(S(=O)(=O)c3ccc(C)cc3)c(Cl)s2)cc1	15.9% (inactive)
CC1=C(C(=O)OC(C)C)C(c2cccc(O)c2)NC(=S)N1 (stereo not drawn)	99.2% (inactive)
CC1(c2cc3cc(Cl)ccc3oc2=O)NC(=O)c2c(/C=C/C(=O)OC3CC4CCC3(C)C4(C)C)cccc2N1 (stereo not drawn)	29% (inactive)
COc1ccc2oc(=O)c(-c3csc(N/N=C(\C)c4cc(OC)c(OC)c(OC)c4)n3)cc2c1	107% (inactive)
COC(=O)c1c(C(=O)OC)c2n(c1C)[C@@H]([C@@H](C)[C@H]1CC[C@H]3[C@@H]4CCC5=CC(=O)CC[C@]5(C)[C@H]4CC[C@]13C)SC2	7% (active)
Cc1ccc(-c2nc(Nc3ccc(S(N)(=O)=O)cc3)c3ccccc3n2)cc1	24.9% (inactive)
COc1ccc(N=Nc2c(N)nn3c(N)c(C#N)c(-c4ccccc4)nc23)cc1	80.8% (inactive)
COc1ccc(NC(=O)[C@H](C)N)cc1C(=O)Nc1cccc(C2CC(=O)c3c(cc(OC)c(OC)c3OC)O2)c1 (stereo partly drawn)	69.8% (inactive)
NS(=O)(=O)c1ccc(-n2cc(-c3cccc(NC(=O)c4cc(C(F)(F)F)cc(C(F)(F)F)c4)c3)nn2)cc1	63.4% (inactive)
O=c1[nH]c2ccccc2cc1CSc1cccc(Nc2nccc(-c3ccc4ccccc4c3)n2)c1	93.5% (inactive)
CNc1nc2ccccc2n2c(-c3ccc(O)c(O)c3)cnc12	-19.6% (active)
O=C(CNc1nc(-c2ccccc2)cs1)Nc1ccc(Cl)cc1	-46.7% (active)
COc1ccc(C(SCCNCc2cc(N(C)C)ccn2)(c2ccccc2)c2ccccc2)cc1	-43.7% (active)
COc1cc(C=O)ccc1Oc1nc(Nc2ccc(F)cc2)nc(N(C)C)n1	65.2% (inactive) and 70.8% (inactive)
O=C(OCCOCCO)N(c1cccc(Br)c1)c1nc(SCCN2CCOCC2)nc2c1cnn2CC(Cl)c1ccc(Br)cc1 (stereo not drawn)	-46.8% (active)
O=C(COc1ccc(NC(=O)Nc2ccc(Cl)c(Cl)c2)cc1)N=Nc1c(O)[nH]c2ccc(Cl)cc12	-23% (active)
Clc1cccc(N/N=C/c2c[nH]c3ccccc23)n1	13.8% (inactive)
COc1cccc(/C=C2\N=C(C)N(CCc3ccc(S(N)(=O)=O)cc3)C2=O)c1	89.4% (inactive)
CCOC(=O)CNC(=O)CN(Cc1ccccc1)C(=O)[C@@]1(C)CCC[C@]2(C)[C@H]3C[C@H]4C(C(C)C)=C[C@]3(CC[C@H]21)[C@@H]1C(=O)OC(=O)[C@@H]14	9.46% (active)
COc1ccc(-c2ccnc(SCc3cc4cc(Cl)ccc4[nH]c3=O)n2)cc1	120% (inactive)
Cc1nn(-c2ccccc2)c2nc(C)n(C(=O)N/N=C/c3ccccc3)c(=O)c12	104% (inactive)
CC1(C)[C@@H](NCO)CC[C@]2(C)[C@H]3C(=O)C=C4[C@@H]5C[C@](C)(CO)CC[C@]5(C)CC[C@@]4(C)[C@]3(C)CC[C@@H]12	58.2% (inactive)
Cc1ccc2nc(COc3ccc(C(=O)NNC(=S)NC(=O)c4ccccc4)cc3)[nH]c2c1	70.7% (inactive)
